# TDP1 block: qHTS Assay for Inhibitors of Tyrosyl-DNA Phosphodiesterase (TDP1); Potency, µM (titrated, usually from 130 µM), for the others: at the top dose activity change, negative = inhibition, most hits filed as inhibitors; actives 0.28% (n = 350,000); recombinant TDP1, AlphaScreen DNA substrate cleavage; also: nearly all actives have a fitted effect of over 40% in size
# Target sequence (Q9NUW8 whole entry, looked up): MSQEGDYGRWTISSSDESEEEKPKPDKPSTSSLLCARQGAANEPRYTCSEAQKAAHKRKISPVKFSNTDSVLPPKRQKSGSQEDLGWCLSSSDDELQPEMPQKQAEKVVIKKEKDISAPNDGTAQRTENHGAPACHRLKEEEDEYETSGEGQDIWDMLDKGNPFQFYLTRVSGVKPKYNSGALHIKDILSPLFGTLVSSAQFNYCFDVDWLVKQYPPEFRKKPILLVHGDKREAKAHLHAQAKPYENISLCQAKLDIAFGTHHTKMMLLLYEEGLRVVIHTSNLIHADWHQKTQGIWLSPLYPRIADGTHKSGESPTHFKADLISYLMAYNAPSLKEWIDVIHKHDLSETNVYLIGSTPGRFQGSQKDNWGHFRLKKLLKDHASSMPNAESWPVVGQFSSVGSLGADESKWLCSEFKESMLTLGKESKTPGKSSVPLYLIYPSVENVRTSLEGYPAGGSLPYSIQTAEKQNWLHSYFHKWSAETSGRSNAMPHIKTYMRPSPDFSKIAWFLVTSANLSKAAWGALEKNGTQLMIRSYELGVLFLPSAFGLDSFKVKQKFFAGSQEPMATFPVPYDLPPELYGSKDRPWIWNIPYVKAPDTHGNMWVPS
#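 Here, a 5' biotin and 3' phosphotyrosine-FITC DNA oligonucleotide reports Tdp1 activity: intact substrate bridges AlphaScreen beads, while cleavage leaves a 3' phosphate and drops signal. All incubations at room temperature.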
# VDR inhibitor: Inhibitors of the vitamin D receptor (VDR): qHTS. Vitamin D3 receptor (Homo sapiens), P11473. actives 0.93% (n = 400,000). VDR-SRC2-3 peptide fluorescence polarization, 2 h. AID 504847, 2011. Potency, µM, without a hit: max response, negative = inhibition, most hits filed as inhibitors
#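 Measured by FP: displacement of SRC2-3 coactivator peptide from VDR by library compounds, following a two-hour ambient incubation.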
# KAT2A inh: qHTS Assay for Inhibitors of GCN5L2 | Histone acetyltransferase KAT2A (Homo sapiens), Q92830 | GCN5L2 HAT assay, ThioGlo1 CoA-SH fluorescence | Potency, µM (highest dose often 58.9 µM), for the others: at the highest dose activity change, negative = inhibition, usual class: inhibitors | actives 0.21% (n = 390,000)
#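 Preincubate 20nM GCN5L2 with compound 15 min, RT → add 50uM ThioGlo1 + 75uM H3(1-25) + 70uM acetyl-CoA → read fluorescence 0 and 20 min. Primary qHTS; fluorescent artifacts likely.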
# TDP1 cell noCPT: qHTS for Inhibitors of human tyrosyl-DNA phosphodiesterase 1 (TDP1): qHTS in cells in absence of CPT. DT40 Tdp1-/- hTDP1 cells, no CPT, ATP luminescence, 48 h. Potency, µM (series often up to 46.2 µM), for the others: at the highest dose activity change, negative = growth inhibition, actives largely listed as inhibitors. actives 15% (n = 420,000). AID 686978, 2013; also: nearly all actives have a fitted effect of over 55% in size
#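 Cells were dispensed at 400 per well, compounds added by pin tool, plates incubated ≥48 hr at 37 °C, then CellTiter-Glo added for 30 min at room temperature before luminescence reading. Line: DT40 Tdp1-/- complemented with hTDP1; camptothecin omitted.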
# DT40 TDP1 CPT: qHTS for Inhibitors of human tyrosyl-DNA phosphodiesterase 1 (TDP1): qHTS in cells in presence of CPT | actives 12% (n = 420,000) | chicken DT40 Tdp1-/-;hTDP1 cells + 20 nM CPT, ATP luminescence, 48 h | Potency, µM (titrated, usually from 46.2 µM), for inactives: top-dose activity change, negative = growth inhibition, actives largely listed as inhibitors | AID 686979, 2013; also: nearly all actives have a fitted effect of over 55% in size
#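 Chicken DT40 Tdp1-/- cells complemented with human TDP1, 400 cells/well, exposed to compounds plus 20 nM camptothecin for at least 48 h at 37 C; viability read as ATP content by CellTiter-Glo luminescence.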
# PLK1 PBD inh: qHTS for Inhibitors of PLK1-PDB (polo-like kinase 1 - polo-box domain): Primary Screen; Serine/threonine-protein kinase PLK1 (Homo sapiens), P53350; Plk1 PBD binding of FITC phosphopeptide, fluorescence polarization; Potency, µM, for inactives: max response, negative = inhibition, actives largely listed as inhibitors; actives 2.8% (n = 360,000); AID 720504, 2013; also: series mostly up to about 57 µM; nearly all actives have a fitted effect of over 65% in size
# An asterisk follows results filed as active; u = inconclusive; x = no result given; [ ] = remark or other dose. Sampled rows, rich in hits. Any-hit rate of the full collection: about 18%. Calls follow the shape of the dose curve; as a rule, active = well fitted curve in the direction sought with a large enough effect; inconclusive = small, poorly fitted or top-dose-only effect, or another doubt; inactive = no such curve, though single readings can be large; an effect the other way counts as inactive or inconclusive. % is scaled to controls: 0 for no effect and ±100 for the full control effect; potency is read from the fitted curve at half-maximal effect.
SMILES,TDP1 block,VDR inhibitor,KAT2A inh,TDP1 cell noCPT,DT40 TDP1 CPT,PLK1 PBD inh
CNc1ccc(/C=C(\C#N)c2ccccn2)cc1[N+](=O)[O-],7.5%,-5.7%,-5.5%,-17.0%,-0.6%,6.3%
O=C(NCc1cc(Cl)cc(Cl)c1)c1csc([C@@H]2C[C@H](O)[C@@H](CO)O2)n1,x,x,x,-11.1%,-26.0%,-3.8%
Cc1cc(C(=O)CN2C(=O)c3cccc(N)c3C2=O)c(C)n1Cc1cccs1,-5.6%,-26.2%,-10.0%,20.6µM*,u,3.36µM*
CCCCCCCCOc1ccc(C(=O)c2ccccc2)c(O)c1,x,0.8%,-10.9%,-26.2%,3.6%,x
CC(NCC(O)COc1ccc2ccccc2c1)c1ccccc1 (centres undefined),x,-0.8%,-1.1%,16.4µM*,16.4µM*,-2.5%
CC(C)(C)NC(=O)C(c1ccncc1)N(Cc1ccco1)C(=O)c1ccc(-c2ccccc2)[nH]1 (centres undefined),6.1%,70.8µM*,-12.7%,u,u,-20.5%
CCCS(=O)(=O)NC(=O)C1(C)CCN(C(=O)Cc2cccc(OC)c2)C1 (centres undefined),x,x,x,-3.1%,3.1%,-2.8%
CC1CC(C)CN(C(=O)COC(=O)CCCN2C(=O)c3cccc4cccc(c34)C2=O)C1 (centres undefined),1.0%,-14.6%,-23.9%,-25.7%,5.8%,-0.2%
O=C(CCC(=O)N1CCOc2ccc(Cl)cc21)NCCCN1CCC(Cc2ccccc2)CC1,x,-22.1%,0.7%,18.4µM*,u,-6.4%
COc1ccc(C(=O)NCc2ccc3c(c2)CCN3C(=O)c2ccc(C)cc2)cc1,7.4%,9.5%,-1.8%,u,u,x
CC1(C(=O)Nc2ccccc2Cc2ccccc2)CCN1Cc1ccccc1Cl (centres undefined),x,x,x,23.1µM*,u,-9.8%
O=C(CN1C(=O)NC2(CCCCCC2)C1=O)Nc1ccc2c(c1)CCC2,5.1%,-12.7%,-7.7%,11.6µM*,u,-4.8%
O=[N+]([O-])c1cccc(NNS(=O)(=O)c2ccccc2F)c1,x,u,-16.9%,u,u,21.2µM*
CC1=C(C(=O)OCc2ccccc2)C(c2cccnc2)n2nnnc2N1 (centres undefined),-3.1%,-5.2%,4.1%,16.4µM*,u,-21.0%
COC(=O)[C@]12CCCCC=C1N(Cc1cccc3ccccc13)C(=O)[C@H](CC(=O)NCC1CCCCC1)C2,x,x,x,18.4µM*,u,1.0%
Cc1cc2cc(CN(Cc3nnnn3C3CCCCC3)CC3CCCO3)c(=O)[nH]c2cc1C (centres undefined),4.2%,-2.5%,-0.9%,u,u,-7.2%
CCc1cccc(NC(=O)c2nc(-c3ccncc3)no2)c1,3.9%,-0.2%,-5.3%,-19.4%,u,x
COc1ccc(-c2cn3cc(Br)cnc3n2)cc1,0.0%,43.3%,-1.6%,u,25.9µM*,-16.2%
N#Cc1ccc(NS(=O)(=O)c2ccc3c(c2)CCC(=O)N3)cc1,0.8%,x,x,x,x,x
CCOc1ccc(NC(=O)CSc2ccc(-c3sc(-c4ccccc4)nc3C)nn2)cc1,2.6%,9.8%,-19.6%,u,-88.5%,x
O=C(c1ccc(Cl)cc1)N1CCN(c2ccnc3cc(Cl)ccc23)CC1,7.2%,15.9%,-14.6%,13µM*,u,-10.7%
COc1ccc(CNC(=O)[C@H](C)N2C(=O)N3CCc4c([nH]c5ccc(OC)cc45)[C@@]3(C)C2=O)cc1,x,-4.4%,-3.7%,u,u,-10.6%
Cc1cc(C(O)c2ncc(-c3ccc(Cl)cc3)[nH]2)ccc1F (centres undefined),x,x,x,u,18.4µM*,-2.6%
COc1ccc(Cl)cc1C(=O)Nc1cccnc1Cl,x,-2.7%,-0.9%,-13.0%,5.9%,2.7%
CCC1=C2CC[C@H]3C(=O)N(CC(=O)OC)C(=O)[C@H]3[C@H]2[C@@]2(Cc3ccccc3)C(=NCCc3c[nH]c4ccccc34)OC(=O)N2C1=O,14.7%,x,x,x,x,x
SMILES,TDP1 block,VDR inhibitor,KAT2A inh,TDP1 cell noCPT,DT40 TDP1 CPT,PLK1 PBD inh
COc1ccc(NC(=O)CC(C)S(=O)(=O)c2ccc3c(c2)NC(=O)CO3)cc1OC (centres undefined),-2.8%,5.7%,-2.1%,-9.1%,-25.5%,x
C=C1CCC2C(C)(CO)C(O)CCC2(C)C1C/C=C1\C(=O)OCC1O (centres undefined),12.8%[56.1 µM],x,x,5.01µM*,3.98µM*,x
COCCNC(=O)C1(C)CCCN(C(=O)c2ccc(F)c(Cl)c2)C1 (centres undefined),x,x,x,-0.3%,0.4%,1.4%
CCC(C)NC(=O)c1ccccc1NC(=O)CN1C(=O)c2cccc3cccc1c23 (centres undefined),1.1%,10.7%,-16.4%,1.1%,-0.7%,x
Cc1nc(N2CCCC2)ncc1C(=O)NCc1ccc(Cl)cc1,-1.2%,9.7%,17.0%,u,-7.2%,x
O=C(COC(=O)/C=C/c1ccc([N+](=O)[O-])cc1)NCC1CCCCC1,0.0%,-1.7%,3.8%,3.4%,-11.1%,-1.8%
CC(C)(C)NC(=O)C(c1ccc(C#N)cc1)n1c(=O)c(-c2cc3ccccc3[nH]2)nc2ccccc21 (centres undefined),x,x,x,u,u,-12.7%
Cn1c(=O)c2cc(NC(=O)NCCc3ccccc3)ccc2n1Cc1ccc(F)cc1,x,x,x,u,u,-21.6%
CC(C)(C#N)NC(=O)C1CCCN1S(=O)(=O)c1ccc2ccccc2c1 (centres undefined),-13.8%,6.8%,3.9%,u,23.1µM*,-0.3%
CCCCN=C1CC(C)(C)CC(=O)/C1=C(/O)CCC,9.5%,-2.7%,-8.9%,u,u,3.1%
CCOC(=O)c1c(NC(=O)C2=C(C)NC(=S)NC2c2ccc(C)cc2)sc(C)c1C (centres undefined),-2.7%,-22.8%,u,13µM*,u,u
CC(=O)N1CCCC(C(=O)c2ccc3c4c(cccc24)CC3)C1 (centres undefined),2.6%,-25.3%,u,23.1µM*,-27.8%,-1.8%
CCCCCCN1CC(O)=C(c2nc3ccccc3[nH]2)C1=N,8.8%,-4.4%,-11.0%,-1.8%,-0.6%,0.9%
COC(=O)C1=C(C)NC(=S)NC1c1ccc(-c2cc(Cl)ccc2Cl)o1 (centres undefined),x,u,-20.1%,5.8µM*,6.51µM*,-21.4%
CC1C(=O)N(Cc2cn(CCC3OCCCO3)nn2)CCS(=O)(=O)N1Cc1ccc(-c2ccc(Cl)c(Cl)c2)cc1 (centres undefined),x,x,x,3.66µM*,4.11µM*,-1.9%
O=C(Nc1sc2c(c1C(=O)NCc1ccco1)CCCC2)c1cc(=O)c2ccccc2o1,-1.2%,-1.2%,-13.8%,u,u,x

# From PubChem
